Drawing on PubChem BioAssay (Tox21), this text covers Potency for 22 compounds.

Results filed as inconclusive are left out. A call without a number means that no potency is given here. Activity calls are given as the source filed them. Unless noted, the call rests on the fitted dose curve; in most records, active means well fitted cell-killing curve with a large enough effect in the repeat runs; inconclusive means weak or mixed curves, or effect the other way; inactive means flat fitted curve, though single readings scatter.
Potency means the concentration at half of the fitted maximal effect.

Peroxisome proliferator-activated receptor gamma (Homo sapiens), sequence (P37231 whole entry, looked up): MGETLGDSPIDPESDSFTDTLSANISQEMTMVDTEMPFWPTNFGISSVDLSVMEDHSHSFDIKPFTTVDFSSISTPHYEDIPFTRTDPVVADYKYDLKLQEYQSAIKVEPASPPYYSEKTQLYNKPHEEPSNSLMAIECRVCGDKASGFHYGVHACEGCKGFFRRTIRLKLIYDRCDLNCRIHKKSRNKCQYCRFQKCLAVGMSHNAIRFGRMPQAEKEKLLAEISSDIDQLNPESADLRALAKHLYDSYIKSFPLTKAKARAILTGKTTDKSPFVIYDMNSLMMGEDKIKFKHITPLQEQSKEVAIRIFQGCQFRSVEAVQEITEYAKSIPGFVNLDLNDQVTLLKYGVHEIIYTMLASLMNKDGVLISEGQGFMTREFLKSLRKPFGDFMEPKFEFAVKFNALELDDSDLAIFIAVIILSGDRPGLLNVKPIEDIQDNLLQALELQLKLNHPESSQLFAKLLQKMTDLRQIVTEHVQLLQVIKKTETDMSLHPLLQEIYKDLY

Test system in the first experiment: not listed separately
The experiment can be described thus: qHTS assay to identify small molecule that activate the aryl hydrocarbon receptor (AhR) signaling pathway - cell viability counter screen (AID 743086). Further: nearly all actives have a fitted effect of over 45% in size. The following applies: HepG2-AhR-luc viability, CellTiter-Fluor, 24 h; series mostly up to 70.3 µM. The gist of the method:
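Cytotoxicity counter screen: CellTiter-Fluor signal (30 min, 37 C) in 4000 HepG2 cells/well carrying the DRE-luciferase reporter, following 24 h compound exposure at 37 C.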
In the case of `CCOC(=O)c1nc(C(Cl)(Cl)Cl)n(-c2ccc(Cl)cc2Cl)n1`, the Potency was 61.1 µM (active).
Still for that read-out and setting: the same measure for `CSc1ccc2c(c1)C(N1CCN(C)CC1)Cc1ccccc1S2` (stereo not given): 29.8 µM (active); for `Oc1ccc(Cl)cc1Sc1cc(Cl)ccc1O`: “inactive”; for `O=c1cccccc1O`: “inactive”.
The same measure, in the same setting: the same measure for `O=C1c2ccccc2Cc2ccccc21`: “inactive”; for `Fc1ccc([C@@H]2CCNC[C@H]2COc2ccc3c(c2)OCO3)cc1`: 26.6 µM (active); for `O=CC=C(c1ccccc1)c1ccccc1`: “inactive”.
On the same count and under the same terms, the same measure for `CCOc1ccc2nc3cc(N)ccc3c(N)c2c1`: “inactive”; for `O=c1c(-c2ccccc2)c1-c1ccccc1`: “inactive”.
In the case of `C/C=C1/C(=O)C[C@H]2[C@@H]3CCC4=CC(=O)CC[C@]4(C)[C@H]3CC[C@]12C`, the Potency result was “inactive”.
Regarding `NC(=NCCCCCCN=C(N)/N=C(\N)Nc1ccc(Cl)cc1)/N=C(\N)Nc1ccc(Cl)cc1`, the Potency entry is “inactive”.
On the same count and under the same terms, the same measure for `CCCCCCOC(=O)c1ccc(O)cc1`: “inactive”; for `Cc1cc2c(cc1C(F)(F)F)N(C(=O)Nc1ccc(Oc3cccnc3C)nc1)CC2`: “inactive”.
With `O=C1CCCCCN1SSN1CCCCCC1=O`, the Potency result is “inactive”.
Take `CCCCCCCCS(=O)C(C)Cc1ccc2c(c1)OCO2` (stereo not given): the Potency entry was “inactive”.
On the same count and under the same terms, with `NC(=O)N1C(=O)C(C(=O)c2cc(Cl)cs2)c2cc(F)c(Cl)cc21` (stereo not given) the figure was 12.2 µM (active); with `CCCN(CCC)C(=O)C(CCC(=O)OCCCN1CCN(CCOC(=O)Cc2c(C)n(C(=O)c3ccc(Cl)cc3)c3ccc(OC)cc23)CC1)NC(=O)c1ccccc1` (stereo not given), 21.1 µM (active).
As for `COc1cc(-c2nc(NC(=O)c3cc4cc(C)cc(C)c4n3CC(=O)O)sc2CCC2CCCCC2)c(OC)cc1Cl`, the Potency entry is “inactive”.

A further experiment has as its target Peroxisome proliferator-activated receptor gamma (Homo sapiens) (UniProt P37231). The experiment can be described thus: qHTS assay to identify small molecule agonists of the peroxisome proliferator-activated receptor gamma (PPARg) signaling pathway (AID 743094; active means well fitted activation curve with a large enough effect in the signal ratio in the repeat runs, not every such curve was filed as active; the % refers to the signal ratio). The following applies: HEK293H PPARg-UAS-bla, beta-lactamase FRET ratio, 17 h; series mostly up to 57 µM. The gist of the method:
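Quantitative HTS agonist mode: stable HEK293H line with UAS-beta-lactamase reporter under PPARg control, 17 h compound exposure at 37C, fluorescence after 1 h FRET substrate loading at room temperature.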
(Quantitative high-throughput screening tests each substance at several concentrations.)
As for `C[n+]1ccn(Cc2ccccc2)c1`, the Potency result was “inactive”.
On the same count and under the same terms, with `CCOC(=O)c1nc(C(Cl)(Cl)Cl)n(-c2ccc(Cl)cc2Cl)n1` the entry was “inactive”.
For `CCc1oc2ccccc2c1C(=O)c1cc(Br)c(O)c(Br)c1`, the Potency is 3.01 µM (active).
For the compound `Oc1ccc(Cl)cc1Sc1cc(Cl)ccc1O`, the Potency entry is “inactive”.
The same measure, in the same setting: the same measure for `O=C1c2ccccc2Cc2ccccc21`: “inactive”.
On to `O=C(Nc1cccc([N+](=O)[O-])c1)c1cc2ccccc2cc1O`, for which the Potency entry was “inactive”.
For the compound `NC(=NCCCCCCN=C(N)/N=C(\N)Nc1ccc(Cl)cc1)/N=C(\N)Nc1ccc(Cl)cc1`, the Potency entry is “inactive”.
Still for that read-out and setting: with `CCCCCCOC(=O)c1ccc(O)cc1` the entry was “inactive”.
Still for that read-out and setting: the same measure for `Cc1cc2c(cc1C(F)(F)F)N(C(=O)Nc1ccc(Oc3cccnc3C)nc1)CC2`: “inactive”; for `O=C1CCCCCN1SSN1CCCCCC1=O`: “inactive”.
Still for that read-out and setting: the same measure for `O=C(NOCC1CC1)c1ccc(F)c(F)c1Nc1ccc(I)cc1Cl`: “inactive”; for `COc1cc(-c2nc(NC(=O)c3cc4cc(C)cc(C)c4n3CC(=O)O)sc2CCC2CCCCC2)c(OC)cc1Cl`: 35.7 µM (active).
